JMJD2A Tudor inh = blocks the human JMJD2A Tudor domain; O75164; AlphaScreen JMJD2A-Tudor / H3K4me3 peptide binding; Potency, µM (top dose mostly 114 µM), most hits filed as inhibitors; 390,000 compounds, 4.4% hits; also: nearly all actives have a fitted effect of over 50% in size
Sfp inh = blocks B. subtilis Sfp PPTase activity; Potency, µM, hits mostly inhibitors; 310,000 compounds, 3.5% hits; Biochemical Sfp PPTase activity, qHTS; Q9F4F7;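 also: the enzyme is Sfp with the accession as filed and its product quenches rhodamine fluorescence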
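Sfp 15 nM + cpd, 15 min RT; start w/ rhodamine-CoA 5 uM, BHQ-2-YbbR 12.5 uM (final); 50 mM Hepes pH 7.6, 10 mM MgCl2, 0.01% NP-40, 0.01% BSA; read 525/598 nm at 0 and 30 min.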
HP1b chromo inh = blocks HP1-beta chromodomain binding to methylated histone tails; P83916; AlphaScreen HP1-beta / biotin-H3K9me3 peptide binding; Potency, µM (titrated, usually from 114 µM), most hits filed as inhibitors; 390,000 compounds, 0.56% hits; AID 540317; also: nearly all actives have a fitted effect of over 70% in size
Target sequence (P83916 whole entry, looked up): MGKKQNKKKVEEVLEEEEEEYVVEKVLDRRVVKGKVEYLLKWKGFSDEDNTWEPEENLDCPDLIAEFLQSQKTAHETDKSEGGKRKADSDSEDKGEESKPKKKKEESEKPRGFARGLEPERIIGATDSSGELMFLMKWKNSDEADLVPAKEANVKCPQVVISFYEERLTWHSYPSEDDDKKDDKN
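HP1-beta protein (50 nM final) preincubated 30 min at room temperature with biotinylated H3(1-18)K9me3 peptide (50 nM) in PBS pH 7.4, 0.01% Tween-20, then compound added for 30 min. AlphaScreen streptavidin donor/nickel chelate acceptor beads (10 ug/mL final), 30 min dark, luminescence read.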
G9a block = blocks human histone lysine methyltransferase G9a | G9a H3K9 monomethylation, AlphaScreen, 2 h | Q96KQ7 | 350,000 compounds, 8.8% hits | Potency, µM (highest dose often 102 µM), hits mostly inhibitors; also: nearly all actives have a fitted effect of over 75% in size
Target sequence (Q96KQ7 913-1193 limits assumed): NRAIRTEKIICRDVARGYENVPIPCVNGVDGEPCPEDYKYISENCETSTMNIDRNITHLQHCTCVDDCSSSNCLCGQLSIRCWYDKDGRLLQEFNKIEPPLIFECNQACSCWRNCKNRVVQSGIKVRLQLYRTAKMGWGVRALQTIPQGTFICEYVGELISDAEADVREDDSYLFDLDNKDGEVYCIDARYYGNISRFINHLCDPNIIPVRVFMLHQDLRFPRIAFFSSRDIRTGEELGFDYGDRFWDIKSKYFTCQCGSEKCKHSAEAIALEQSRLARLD
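Quantitative HTS format: methyltransferase activity on a biotin-tagged H3K9 peptide is measured by AlphaScreen, using a rabbit anti-monomethyl-H3K9 antibody with streptavidin donor and anti-IgG acceptor beads. Final levels are 20 nM enzyme, 500 nM peptide, 20 uM SAM; 2 h RT.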
L3MBTL1 inh = blocks human L3MBTL1; AlphaScreen L3MBTL1–H3K9me1 peptide binding; Potency, µM (doses to about 57.1 µM), actives largely listed as inhibitors; 230,000 compounds, 0.66% hits; also: nearly all actives have a fitted effect of over 60% in size
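AlphaScreen proximity signal between nickel-chelate acceptor and streptavidin donor beads (final 10 ug/mL) reports binding of 50 nM L3MBTL1 to 75 nM biotin-H3 K9me1 peptide; complex incubated with compounds 30 min at room temperature; cefsulodin titration as control.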
BAZ2B inh = blocks human BAZ2B. Q9UIF8. AlphaScreen BAZ2B-H3K14Ac peptide displacement. Potency, µM (doses to about 114 µM), hits mostly inhibitors. 360,000 compounds, 4.4% hits. AID 504333; also: nearly all actives have a fitted effect of over 60% in size
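AlphaScreen luminescence quantifies BAZ2B engagement of H3K14Ac peptide; the protein and biotinylated peptide are both at 50 nM final, buffer PBS pH 7.4 with 0.01% Tween-20, all steps at room temperature.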
Numbers stand for hits; n = inactive; u = inconclusive; x = no result given; ! = a repeat was not active; [ ] = remark or other dose. Hits are enriched below; roughly 12% of the tested compounds scored in any of these assays. Calls follow the shape of the dose curve; as a rule, active = well fitted curve in the direction sought with a large enough effect; inconclusive = small, poorly fitted or top-dose-only effect, or another doubt; inactive = no such curve, though single readings can be large; an effect the other way counts as inactive or inconclusive.

SMILES | JMJD2A Tudor inh | Sfp inh | HP1b chromo inh | G9a block | L3MBTL1 inh | BAZ2B inh
CN(C)CCN(Cc1ccc(Cl)cc1)c1ccccn1 | n | u | n | n | n | n
O=C(NCCSc1c[nH]c2ccccc12)c1ccc(Br)o1 | n | n | n | 79µM | n | n
O=[N+]([O-])c1cccc(N=Nc2ccc(O)cc2O)c1 | u | x | n | x | x | x
N#Cc1nc(COc2ccc(Cl)cc2Cl)oc1N1CCOCC1 | u | n | n | u | n | 45µM
Cc1cccc(NC(=O)CN2C(=O)S/C(=C\c3ccccn3)C2=O)c1 | n | n | n | n | n | n
CCOC(=O)CN1NC2(CCCCCC2)NC1=S | 50.1µM | 50.1µM | n | x | n | n
COc1ccc(N2CCN(C(=O)c3ccc(CS(=O)(=O)c4ccc(OC)cc4)o3)CC2)cc1 | n | n | n | 40µM | x | u
COc1cccc(CN2CC(C(=O)NCCc3ccc(C)o3)CCC2=O)c1 (stereo not given) | n | u | n | 39.8µM | x | n
CCOc1ccccc1CN1CCNC(=O)C1CC(=O)NC1CCCCCCC1 (stereo not given) | n | x | n | x | x | x
O=C(c1ccccc1)N1CCN(Cc2cccc(Oc3ccccc3)c2)CC1 | 40µM | n | n | 16µM | n | 50µM
C=CC[C@H]1CC(Cc2ccccc2)=C[C@H](CC=C)N1 | u | n | u | 45µM | n | n
O=C(c1ccc2c(=O)n(CCc3ccccc3)c(=O)[nH]c2c1)N1CCN(c2ccc(Cl)cc2)CC1 | n | x | n | n | x | n
CC(C)CCNC(=O)C(NS(=O)(=O)c1ccc2c(c1)c(=O)n(C)c(=O)n2C)c1ccccc1 (stereo not given) | n | n | n | 8.9µM | x | n
O=C(c1cccc(S(=O)(=O)NCc2ccccc2)c1)N1CCCC(C(F)(F)F)C1 (stereo not given) | n | x | n | n | n | n
CCOC(=O)C(N)CSC1CC(=O)N(c2ccc(OC)cc2)C1=O (stereo not given) | n | n | n | 45µM | x | n
COCC(=O)Nc1nc2n(n1)C(c1ccc(OC)cc1)CC(c1ccc(OC)cc1)N2 (stereo not given) | n | n | n | n[12.7 µM] | x | n
O=c1ccccn1CCOc1ccccc1Cl | n | n | n | n | n | n
COc1cc(O)c(C(=O)c2ccccc2)cc1S(=O)(=O)O | x | n | x | n | x | x
Cc1ccc(S(=O)(=O)CCC(=O)OC2CC(C)OC2=O)cc1 (stereo not given) | n | x | n | x | n | x
O=C(COc1ccccc1F)NCC(c1ccc(F)cc1)N1CCOCC1 (stereo not given) | n | x | n | u | n | n
Cc1ccc(-c2c3c([nH]c(=S)c2C#N)CCCC3)o1 | 40µM | 8.9µM | u | 4.5µM | u | 50µM
COc1ccc([N+](=O)[O-])cc1/C=N/NC(=O)Cc1ccccc1 | n | n | n | n | n | n
Cc1cc(C(=O)NCc2cccs2)ccc1[N+](=O)[O-] | n | n | n | n | n | n
CC1Cc2cc(/C(O)=C3/C(=O)C(=O)N(CCN4CCOCC4)C3c3ccc([N+](=O)[O-])cc3)ccc2O1 (stereo not given) | u | n | n | 79µM | x | u
COc1ccccc1N1C(=O)CC(Sc2nccc(C)n2)C1=O (stereo not given) | n | n | n | n[2.33 µM] | x | n
SMILES | JMJD2A Tudor inh | Sfp inh | HP1b chromo inh | G9a block | L3MBTL1 inh | BAZ2B inh
Cc1ccccc1NC(=S)c1ccc2ccccc2n1 | n | 28µM | n | 11µM | x | 10µM
C=CCOc1ccccc1C1C2=C(CC(C)(C)CC2=O)Nc2c1c(=O)n(C)c(=O)n2C (stereo not given) | n | n | n | n[2.33 µM] | n | n
CC(C)(C)CC(C)(C)c1ccc(OCCOCC[N+](C)(C)Cc2ccccc2)cc1 | n | 39.8µM! | n | u | n | n
COc1ccc(N(CC(=O)Nc2cccc(Cl)c2)S(=O)(=O)c2c(C)[nH]c(=O)[nH]c2=O)cc1 | n | x | n | u | x | n
Cc1ccn2c(c1)nc(=S)n2C(=O)c1ccco1 | x | u | x | 10µM | n | n
CCOC(=O)C(NC(=O)Nc1ccc(C(N)=O)cc1)(c1ccccc1)C(F)(F)F (stereo not given) | n | n | n | u | n | n
CCOC(=O)CNC1CC(=O)N(c2cccc(Cl)c2)C1=O (stereo not given) | u | n | n | 10µM | x | n
CCCCC(=O)Nc1nnc(C2=COCCO2)o1 | n | u | n | 50µM | n | u
Cc1ccc2oc(=O)c3cc(C(=O)NCCN4CCN(C)CC4)sc3c2c1 | n | n | n | n | 35µM | n
COc1ccccc1/C=C1/SC(=S)N(CCC(=O)Nc2cccnc2)C1=O | u | n | n | n | x | n
CC(C)C[C@@H]1NC(=O)[C@H](C(C)C)NC(=O)c2cc([N+](=O)[O-])cc(I)c2NCC[C@@H](C(N)=O)NC1=O | n | n | n | 13µM | n | 79µM
CN(c1ccc(OCC(=O)N2CCOCC2)cc1)S(=O)(=O)c1ccc(Cl)cc1 | n | u | n | n | x | n
COc1ccc(OC)c(S(=O)(=O)NC2CC(=O)N(c3cccc(F)c3)C2)c1 (stereo not given) | n | x | n | n | n | n
CC1(c2ccc(NC(=O)c3ccccc3F)cc2)CC1(Cl)Cl (stereo not given) | n | n | n | n[0.501 µM] | n[2.29 µM] | n
COc1cc(C(CC(=O)Nc2cc(C)ccn2)N2Cc3ccccc3C2=O)cc(OC)c1OC (stereo not given) | n | n | n | n | x | n
CCCOc1ccc(Cc2nn3c(=O)/c(=C/c4ccco4)sc3nc2=O)cc1 | 56.2µM | 50.1µM | n | u | u | n
CCOC(=O)c1cccc(NC(=O)/C=C/c2ccc3c(c2)OCO3)c1 | n | 79µM | n | n | n | n
CCOC(=O)C1CCN(C(=O)c2ccc3c(c2)sc2nc(-c4ccccc4)cn23)CC1 | n | x | n | n | x | n
COc1cc(C2C(C(=O)c3ccc(C)o3)=C(O)C(=O)N2Cc2ccccc2)ccc1O (stereo not given) | u | x | n | 45µM | n | n
Cc1ccc(NCc2nnc(SCC(=O)Nc3ncc(C)s3)n2CC2CCCO2)c(C)c1 (stereo not given) | n | n | n | n | n | n
CC(C)NC(=S)Nc1c(N)[nH]c(=O)[nH]c1=O | n | n | n | 56.2µM | n | n
CCN(CC)c1ccc(C2CC(=O)NC3=C2C(=O)CC(C)(C)C3)cc1 (stereo not given) | n | n | n | 50µM | n | n
CCc1ccc(OCc2n[nH]c(=S)n2Cc2ccccc2)cc1 | u | n | n | n | n | n
O=S(=O)(c1ccccc1)n1nc(-c2ccc(Cl)cc2)nc1NCc1ccccc1 | n | x | n | n | x | n
Cc1c(/C(O)=C2/C(=O)C(=O)N(Cc3cccnc3)C2c2cccs2)cnn1-c1ccccc1 (stereo not given) | n | n | n | u | x | n
NC(=O)CC1NC(=O)c2cc([N+](=O)[O-])cc(I)c2OCCC(C(N)=O)NC(=O)[C@@H]2CCCN2C1=O (stereo not given in full) | n | n | n | 79µM | n | n
O=C(CSc1ncn[nH]1)N1N=C2/C(=C/c3ccco3)CCCC2C1c1ccco1 (stereo not given) | 56.2µM | n | n | 50.1µM | x | u
CCOC(=O)c1c(C)[nH]c(N=Nc2cc(C(=O)O)cc(C(=O)O)c2)c1C | n | n | n | n | x | u
Cc1cccc(NC(=O)CC2C(=O)OCCN2Cc2ccccc2)c1 (stereo not given) | n | x | n | n | x | n
Cc1ccc(N/N=C2\CC(=O)c3ccccc32)cc1Cl | x | n | x | x | u | 11.2µM
